In PubChem BioAssay (NCI):
Values joined by “and” are separate entries in the source; they are usually repeats but may differ in a detail not shown here. Identical values can stand only once. About 83,000 compounds went through this panel and 20% of them were active in at least one assay; those are over-represented in the sample as a whole.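 Single-concentration screen, 48 h exposure, 96-well plates. Endpoint: percent growth. Below 10 = active.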 Active and inactive are the calls of the source.

Experiments:
Assay in all cases: NCI-60 one-dose screen, 48 h (100 = growth as untreated, 0 = no growth, -100 = all killed)
HCT-15 colon = test system: HCT-15 colon
HT29 colon = test system: HT29 colon
SNB-75 CNS = test system: SNB-75 CNS
SNB-19 CNS = test system: SNB-19 CNS
U251 CNS = test system: U251 CNS
PC-3 prostate = test system: PC-3 prostate
LOX IMVI melanoma = test system: LOX IMVI melanoma
SK-MEL-28 melanoma = conditions: 10 µM unless noted
SK-MEL-2 melanoma = test system: SK-MEL-2 melanoma
EKVX NSCLC = test system: EKVX NSCLC
UO-31 renal = test system: UO-31 renal
TK-10 renal = test system: TK-10 renal
CAKI-1 renal = test system: CAKI-1 renal
A498 renal = test system: A498 renal
HL-60(TB) leukemia = test system: HL-60(TB) leukemia
CCRF-CEM leukemia = test system: CCRF-CEM leukemia
SK-MEL-5 melanoma = conditions: 10 µM unless noted
UACC-62 melanoma = conditions: 10 µM unless noted
SN12C renal = conditions: 10 µM unless noted
ACHN renal = conditions: 10 µM unless noted

Measured: growth

O=C(O)CCCc1ccc(N(CCCl)CCCl)cc1
inactive: HCT-15 colon; 10 µM 86.1% and 95.5% | HCT-15 colon; 75 µM 46.3% | HT29 colon; 10 µM 85.7% and 74.5% | HT29 colon; 75 µM 45.2% | SNB-75 CNS; 10 µM 88.9% and 90.1% | SNB-19 CNS; 10 µM 102% and 95.9% | SNB-19 CNS; 75 µM 32.9% | U251 CNS; 10 µM 85.1% and 84% | U251 CNS; 75 µM 30% | PC-3 prostate; 10 µM 85.3% and 64.5% | PC-3 prostate; 75 µM 45.3% | LOX IMVI melanoma; 10 µM 83.1% and 80.2% | LOX IMVI melanoma; 75 µM 26.7% | SK-MEL-28 melanoma 99.3% | SK-MEL-2 melanoma; 10 µM 102% and 109% | SK-MEL-2 melanoma; 75 µM 100% | EKVX NSCLC; 10 µM 101% | EKVX NSCLC; 75 µM 82.2% | UO-31 renal; 10 µM 83.4% and 89.5% | UO-31 renal; 75 µM 28.8% | TK-10 renal; 10 µM 102% | TK-10 renal; 75 µM 84.6% | CAKI-1 renal; 10 µM 57.9% and 34.2% | A498 renal; 10 µM 115% and 99.6% | A498 renal; 75 µM 68.5% | HL-60(TB) leukemia; 10 µM 19.6% | CCRF-CEM leukemia; 10 µM 71.9% and 46.6%
active: SNB-75 CNS; 75 µM 3.53% | CAKI-1 renal; 75 µM -12.5% | HL-60(TB) leukemia; 75 µM 3.35% | CCRF-CEM leukemia; 75 µM -7.66%

Oc1ccc(O)c(Cl)c1
inactive: HCT-15 colon; 10 µM unless noted 96.4% and 110% | HT29 colon; 10 µM unless noted 103% and 107% | SNB-75 CNS; 10 µM unless noted 72.2% and 85.8% | SNB-19 CNS; 10 µM unless noted 111% | U251 CNS; 10 µM unless noted 94.6% and 101% | PC-3 prostate; 10 µM unless noted 84.3% and 94.2% | SK-MEL-5 melanoma 91.3% and 95.2% | UACC-62 melanoma 93.9% and 101% | LOX IMVI melanoma; 10 µM unless noted 94.4% and 93.9% | SK-MEL-28 melanoma 115% and 122% | SK-MEL-2 melanoma; 10 µM unless noted 102% | EKVX NSCLC; 10 µM unless noted 112% | SN12C renal 89.7% and 99.6% | UO-31 renal; 10 µM unless noted 56.6% and 75.2% | TK-10 renal; 10 µM unless noted 124% and 110% | ACHN renal 95.9% and 101% | CAKI-1 renal; 10 µM unless noted 93.4% and 101% | A498 renal; 10 µM unless noted 109% and 98.6% | HL-60(TB) leukemia; 10 µM unless noted 12.3% and 94.8% | CCRF-CEM leukemia; 10 µM unless noted 15.5% and 64.5%

CC(=O)Nc1nc2c(s1)C1=CC[C@H]3[C@@H]4CC[C@H](OC(C)=O)[C@@]4(C)CC[C@@H]3[C@@]1(C)CC2
active: SNB-75 CNS; 10 µM unless noted 0.377%
inactive: HCT-15 colon; 10 µM unless noted 40.3% | HT29 colon; 10 µM unless noted 26.6% | SNB-19 CNS; 10 µM unless noted 62% | U251 CNS; 10 µM unless noted 43.9% | PC-3 prostate; 10 µM unless noted 59.2% | SK-MEL-5 melanoma 36.9% | UACC-62 melanoma 49.5% | LOX IMVI melanoma; 10 µM unless noted 63.5% | SK-MEL-28 melanoma 54.7% | SK-MEL-2 melanoma; 10 µM unless noted 50.3% | EKVX NSCLC; 10 µM unless noted 82.9% | SN12C renal 69.7% | UO-31 renal; 10 µM unless noted 72.7% | TK-10 renal; 10 µM unless noted 96.2% | ACHN renal 67.7% | CAKI-1 renal; 10 µM unless noted 24.4% | A498 renal; 10 µM unless noted 62.1% | HL-60(TB) leukemia; 10 µM unless noted 43.4% | CCRF-CEM leukemia; 10 µM unless noted 57.7%

C(=NC1CCCCC1)=NC1CCCCC1
inactive: HCT-15 colon; 10 µM unless noted 108% | HT29 colon; 10 µM unless noted 101% and 91.9% | SNB-75 CNS; 10 µM unless noted 87.5% and 79.6% | SNB-19 CNS; 10 µM unless noted 103% and 83.9% | U251 CNS; 10 µM unless noted 117% | PC-3 prostate; 10 µM unless noted 97.5% and 48.6% | SK-MEL-5 melanoma 103% and 61.4% | UACC-62 melanoma 104% and 87.6% | LOX IMVI melanoma; 10 µM unless noted 109% | SK-MEL-28 melanoma 97.2% and 94.9% | SK-MEL-2 melanoma; 10 µM unless noted 92.8% and 94.4% | EKVX NSCLC; 10 µM unless noted 41.3% | SN12C renal 100% and 82.2% | UO-31 renal; 10 µM unless noted 98% and 76.9% | TK-10 renal; 10 µM unless noted 101% and 104% | ACHN renal 97.5% | CAKI-1 renal; 10 µM unless noted 91.3% and 88.7% | A498 renal; 10 µM unless noted 104% and 51.2% | HL-60(TB) leukemia; 10 µM unless noted 118% and 46.3% | CCRF-CEM leukemia; 10 µM unless noted 77.3%

Cc1cc(Br)c([N+](=O)[O-])cc1[N+](=O)[O-]
inactive: HCT-15 colon; 10 µM unless noted 76.1% | HT29 colon; 10 µM unless noted 103% | SNB-75 CNS; 10 µM unless noted 108% | SNB-19 CNS; 10 µM unless noted 103% | U251 CNS; 10 µM unless noted 103% | PC-3 prostate; 10 µM unless noted 91.4% | SK-MEL-5 melanoma 100% | UACC-62 melanoma 102% | LOX IMVI melanoma; 10 µM unless noted 19.7% | SK-MEL-28 melanoma 116% | SK-MEL-2 melanoma; 10 µM unless noted 111% | EKVX NSCLC; 10 µM unless noted 103% | SN12C renal 101% | UO-31 renal; 10 µM unless noted 114% | TK-10 renal; 10 µM unless noted 110% | ACHN renal 106% | CAKI-1 renal; 10 µM unless noted 88.5% | A498 renal; 10 µM unless noted 97.9% | HL-60(TB) leukemia; 10 µM unless noted 59.4% | CCRF-CEM leukemia; 10 µM unless noted 60.5%

CN1C2CCC1[C@@H](COC(=O)c1ccccc1)[C@@H](O)C2 (stereo not given in full)
inactive: HCT-15 colon; 10 µM unless noted 111% | HT29 colon; 10 µM unless noted 91.3% | SNB-75 CNS; 10 µM unless noted 83.5% | SNB-19 CNS; 10 µM unless noted 102% | U251 CNS; 10 µM unless noted 103% | PC-3 prostate; 10 µM unless noted 99.7% | SK-MEL-5 melanoma 112% | UACC-62 melanoma 96% | LOX IMVI melanoma; 10 µM unless noted 103% | SK-MEL-28 melanoma 128% | SK-MEL-2 melanoma; 10 µM unless noted 104% | EKVX NSCLC; 10 µM unless noted 104% | SN12C renal 105% | UO-31 renal; 10 µM unless noted 91.8% | TK-10 renal; 10 µM unless noted 131% | ACHN renal 105% | CAKI-1 renal; 10 µM unless noted 122% | A498 renal; 10 µM unless noted 144% | CCRF-CEM leukemia; 10 µM unless noted 94.3%
